From PubChem BioAssay AID743360 (Molecular Libraries Program, Specialized Chemistry Center, …, 2014)
Activity calls are given as the source filed them.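 Rule for the calls: active = calcium retention capacity relative to untreated control above about 1.1 ratio (limit read from the data); inactive = the rest.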

assay: mitochondrial Ca2+ retention capacity increase – biochemical, dry powder samples, uHTS hits, Calcium Green-5N, dose response (AID 743360); conditions: isolated mitochondria, Ca retention capacity

| Structure (SMILES) | CRC/CRC0 ratio at 12.5 uM (higher = more inhibition) |
| --- | --- |
| CCc1ccccc1NC(=O)c1cc(-c2ccccc2)on1 | > 1 (inactive) |
| CN1CCN(CCc2ccc(NS(=O)(=O)c3cccc(Cl)c3)cc2)CC1 | > 1 (inactive) |
| CN1CCN(Cc2ccc(NS(=O)(=O)c3cc(Cl)cc(Cl)c3)cc2)CC1 | 1.1 (inactive) |
| CN1CCN(c2ccc(NS(=O)(=O)c3ccc(F)c(Cl)c3)cc2)CC1 | 1.08 (inactive) |
| O=C(Nc1ccc(Cl)cc1)c1cc(-c2cccc(O)c2)on1 | 3.44 (active) |
| COc1ccc(Cl)cc1C(=O)Nc1ccc(CN2CCNCC2)cc1 | 1.65 (active) |
| CN1CCN(c2ccccc2NC(=O)c2ccc(OCc3ccccc3)cc2)CC1 | 1.24 (active) |
| COc1ccc(Cl)cc1C(=O)Nc1cccc(CN2CCNCC2)c1 | 1.52 (active) |
| COc1ccc(Cl)cc1C(=O)Nc1ccc(N2CCOCC2)cc1 | > 1 (inactive) |
| COc1ccc(Cl)c(C(=O)Nc2ccc(CCN3CCOCC3)cc2)c1 | > 1 (inactive) |
| O=C(Nc1cccc(F)c1)c1cc(-c2cccc(O)c2)on1 | 2.24 (active) |
| O=C(Nc1cc(Cl)ccc1F)c1cc(-c2cccc(O)c2)on1 | 6.53 (active) |
| O=C(Nc1ccc(CN2CCCCC2)cc1)c1cccc(OCc2ccccc2)c1 | 3.54 (active) |
| CC(C)c1cc(C(=O)Nc2ccc(F)cc2F)no1 | 1.09 (inactive) |
| CN1CCN(Cc2ccc(NC(=O)c3cccc(OCc4ccccc4)c3)cc2)CC1 | 2.26 (active) |
| O=C(Nc1ccc(CN2CCCCC2)cc1)c1ccc(Cl)c(OCc2ccccc2)c1 | 21.3 (active) |
| COc1ccc(Cl)cc1C(=O)Nc1ccc(CN2CCCCC2)cc1 | 1.8 (active) |

| Structure (SMILES) | CRC/CRC0 ratio at 12.5 uM (higher = more inhibition) |
| --- | --- |
| O=C(Nc1ccc(CN2CCCCC2)cc1)c1cccc(Cl)c1 | 1.16 (active) |
| O=C(Nc1ccc(CN2CCCCC2)cc1)c1cc(OCc2ccccc2)ccc1Cl | 2.26 (active) |
| CN1CCN(Cc2ccc(NS(=O)(=O)c3cccc(Cl)c3)cc2)CC1 | 1.01 (inactive) |
| COc1ccc(Cl)c(C(=O)Nc2ccc(CN3CCN(C)CC3)cc2)c1 | > 1 (inactive) |
| O=C(Nc1ccccc1C(F)(F)F)c1cc(-c2ccccc2)on1 | > 1 (inactive) |
| COc1cccc(-c2cc(C(=O)Nc3cc(Cl)ccc3C)no2)c1 | 1.08 (inactive) |
| COc1ccc(Cl)cc1C(=O)Nc1ccc(N2CCN(C)CC2)cc1 | 1.2 (active) |
| COc1ccc(Cl)cc1C(=O)Nc1ccc(CN2CCN(C)CC2)cc1 | 1.24 (active) |
| CN1CCN(CCc2ccc(NS(=O)(=O)c3ccc(F)c(Cl)c3)cc2)CC1 | 1.08 (inactive) |
| CCCc1cc(C(=O)Nc2ccc(Br)cc2)no1 | 1.02 (inactive) |
| CN1CCN(c2ccc(NC(=O)c3cccc(OCc4ccccc4)c3)cc2)CC1 | 1.52 (active) |
| O=C(Nc1ccc(Br)cc1)c1cc(C2CC2)on1 | 1.06 (inactive) |
| O=C(Nc1cccc(Cl)c1)c1cc(-c2ccccc2)on1 | > 1 (inactive) |
| O=S(=O)(Nc1ccc(CN2CCCCC2)cc1)c1ccc(F)c(Cl)c1 | 1.07 (inactive) |
| CC1CCN(CCCC(=O)c2ccc(Br)cc2)CC1 | 1.05 (inactive) |
| O=C(Nc1cc(Cl)ccc1Cl)c1cc(-c2cccc(O)c2)on1 | 4.67 (active) |
| COc1ccc(/C=C/C(=O)Nc2cccc(Cl)c2)cc1O | 6.53 (active) |
